Data on 35 compounds can be found in PubChem BioAssay (EPA / NIEHS).

Assay [1] is described as follows: ACEA_ER_AUC_viability: ACEA Biosciences xCELLigence Real-Time Cell Analysis on Estrogen Receptor Agonism for Viability (AID 2283782).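 Note: hit means loss of impedance signal meaning reduced cell growth or viability.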 The essentials: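 Read-out: real-time electrical impedance (RT-CES) area under curve, loss of signal taken as reduced viability, normalized to DMSO baseline. T-47D cells, charcoal-stripped serum medium, compounds up to 100 uM final, continuous exposure, 80 h.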

Assay [2] in a line: ACEA_AR_agonist_AUC_viability: ACEA Biosciences xCELLigence Real-Time Cell Analysis on Androgen Receptor Agonism for Viability (AID 2283775).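 For AC50: viability read 80 hours after compound addition.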 Summed up:
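22Rv1 cells; impedance growth kinetics; 8-pt 1:4 dilutions from 100 uM top final, ≤0.5% DMSO; n = 2; 80 h read; AUC viability, loss-of-signal vs DMSO.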

The next assay addresses AR (gene 367) (UniProt P10275). Nature of the assay: ACEA_AR_antagonist_80hr: ACEA Biosciences xCELLigence Real-Time Cell Analysis on Androgen Receptor Antagonism for Proliferation (AID 2283787).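 Note: hits lower the impedance growth signal relative to DMSO.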 The essentials: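 Measures real-time proliferation of 22Rv1 prostate cancer cells by electrode impedance at 80 hours after dosing. Test articles ran at eight concentrations (1:4 steps, top 100 uM final) in biological duplicate.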

Assay [3] in a line: STM_H9_NormalizedViability: Cytotoxicity Assessment at 120 hours in the Stemina devTOX quickPredict H9 human embryonic stem cell (hESC)-based Assay (AID 2283784). The essentials: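 Viability endpoint: background-corrected CellTiter-Fluor RFU expressed relative to the 0.1% DMSO mean on each plate. Undifferentiated H9 cells were treated with daily re-dosing and media change, and loss of signal was fitted.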

A short description of assay [4]: ATG_M_06_XSP1: Attagene TRANS-FACTORIAL Multi-Species (XSP1) HepG2 Assay for M06 Transcription Factor (Internal Marker) (AID 2283790). The essentials:
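This background-control readout tracks M06 reporter mRNA, measured by RT-PCR and capillary electrophoresis. HepG2 cells transiently carrying the GAL4-UAS reporter panel were dosed for 24 h with 3 nM 6-alpha-fluorotestosterone added for partial AR stimulation; increases were scored relative to DMSO.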

A short description of assay [5]: ATG_M_61_XSP1: Attagene TRANS-FACTORIAL Multi-Species (XSP1) HepG2 Assay for M61 Transcription Factor (Internal Marker) (AID 2283797). Summed up: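 Background-control readout: reporter transcripts measured by RT-PCR and capillary electrophoresis 24 h after dosing transiently transfected HepG2 multi-reporter cells, with 3 nM 6-alpha-fluorotestosterone present. Fitted in the positive direction relative to DMSO.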

The nature of assay [6]: ATG_M_32_XSP1: Attagene TRANS-FACTORIAL Multi-Species (XSP1) HepG2 Assay for M32 Transcription Factor (Internal Marker) (AID 2283799). The essentials:
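Reporter transcripts from the M32 internal-control unit measured by RT-PCR, FAM labelling, HpaI digestion and capillary electrophoresis after 24 h compound exposure of transfected HepG2, 3 nM 6-alpha-fluorotestosterone included; DMSO baseline, positive-direction fit.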

The target in assay [7] is Peroxisome proliferator-activated receptor gamma (Homo sapiens) (UniProt P37231). Nature of the assay: ATG_hPPARg_XSP1: Attagene TRANS-FACTORIAL Multi-Species (XSP1) HepG2 Assay for human Peroxisome Proliferator-activated Receptor gamma (PPARg) (AID 2283800). Summed up: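 Reporter mRNA induction, measured by RT-PCR with capillary electrophoresis 24 h after dosing, scored as gain over DMSO. Transfected HepG2 cells express exogenous NR-Gal4 chimeras driving GAL4-UAS reporters; medium includes 3 nM 6-alpha-fluorotestosterone.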

For assay [8], the target named is mouse Peroxisome Proliferator-activated Receptor gamma (PPARg), Pparg (gene 19016) (UniProt P37238). The experiment in a line: ATG_mPPARg_XSP1: Attagene TRANS-FACTORIAL Multi-Species (XSP1) HepG2 Assay for mouse Peroxisome Proliferator-activated Receptor gamma (PPARg) (AID 2283802). The essentials: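 Readout is reporter mRNA induction, measured by RT-PCR with 6-FAM labelling, HpaI digestion and capillary electrophoresis, 24 h post-dose relative to DMSO. Transient multi-reporter transfection of human HepG2 with mouse PPARg–GAL4 fusion; 3 nM 6-alpha-fluorotestosterone included.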

Assay [9] can be described thus: ACEA_AR_antagonist_AUC_viability: ACEA Biosciences xCELLigence Real-Time Cell Analysis on Androgen Receptor Antagonism for Viability (AID 2283776).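 Note: area under impedance growth curve at 80 h after dosing as viability; hits lower the growth signal relative to DMSO meaning cytotoxicity.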 The essentials:
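22Rv1 human prostate cancer cells were seeded on electrode plates, monitored overnight, then exposed to eight 1:4 dilutions from 100 uM final. Impedance-based growth kinetics at 80 h gave an AUC viability endpoint normalized to DMSO.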

Results filed as inconclusive are left out. Activity calls are given as the source filed them. Rule for the calls: active = hit-call score of the fitted dose curve at least 0.9, where 1 is the maximum; inconclusive = response in the unintended direction; inactive = score below 0.9.

Sequence of AR (gene 367) (P10275 whole entry, looked up): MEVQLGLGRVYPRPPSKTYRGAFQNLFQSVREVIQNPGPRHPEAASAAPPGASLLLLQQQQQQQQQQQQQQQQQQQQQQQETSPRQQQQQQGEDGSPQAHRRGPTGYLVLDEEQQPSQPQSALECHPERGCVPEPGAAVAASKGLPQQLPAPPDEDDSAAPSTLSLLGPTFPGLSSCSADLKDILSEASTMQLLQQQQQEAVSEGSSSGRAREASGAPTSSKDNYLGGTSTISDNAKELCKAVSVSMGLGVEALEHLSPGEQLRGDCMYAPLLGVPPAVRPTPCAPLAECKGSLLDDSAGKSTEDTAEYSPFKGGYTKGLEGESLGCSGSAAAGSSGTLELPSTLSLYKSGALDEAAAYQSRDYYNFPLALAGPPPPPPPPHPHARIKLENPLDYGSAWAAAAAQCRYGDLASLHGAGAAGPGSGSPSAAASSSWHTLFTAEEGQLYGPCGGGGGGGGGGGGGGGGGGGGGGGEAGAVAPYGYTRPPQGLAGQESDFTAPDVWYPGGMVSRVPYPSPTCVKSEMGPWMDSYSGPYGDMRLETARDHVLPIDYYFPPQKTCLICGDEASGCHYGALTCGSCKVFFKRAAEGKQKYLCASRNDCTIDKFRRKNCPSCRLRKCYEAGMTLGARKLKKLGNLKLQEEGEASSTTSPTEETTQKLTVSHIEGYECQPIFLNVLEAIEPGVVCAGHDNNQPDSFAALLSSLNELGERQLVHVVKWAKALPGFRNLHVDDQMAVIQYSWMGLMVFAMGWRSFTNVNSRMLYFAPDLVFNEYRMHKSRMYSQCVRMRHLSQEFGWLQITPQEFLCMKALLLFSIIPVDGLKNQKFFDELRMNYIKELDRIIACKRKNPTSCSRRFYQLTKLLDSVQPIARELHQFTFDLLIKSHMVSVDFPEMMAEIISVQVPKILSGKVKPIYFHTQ
Sequence of Peroxisome proliferator-activated receptor gamma (Homo sapiens) (P37231 whole entry, looked up, the tested form may be a part): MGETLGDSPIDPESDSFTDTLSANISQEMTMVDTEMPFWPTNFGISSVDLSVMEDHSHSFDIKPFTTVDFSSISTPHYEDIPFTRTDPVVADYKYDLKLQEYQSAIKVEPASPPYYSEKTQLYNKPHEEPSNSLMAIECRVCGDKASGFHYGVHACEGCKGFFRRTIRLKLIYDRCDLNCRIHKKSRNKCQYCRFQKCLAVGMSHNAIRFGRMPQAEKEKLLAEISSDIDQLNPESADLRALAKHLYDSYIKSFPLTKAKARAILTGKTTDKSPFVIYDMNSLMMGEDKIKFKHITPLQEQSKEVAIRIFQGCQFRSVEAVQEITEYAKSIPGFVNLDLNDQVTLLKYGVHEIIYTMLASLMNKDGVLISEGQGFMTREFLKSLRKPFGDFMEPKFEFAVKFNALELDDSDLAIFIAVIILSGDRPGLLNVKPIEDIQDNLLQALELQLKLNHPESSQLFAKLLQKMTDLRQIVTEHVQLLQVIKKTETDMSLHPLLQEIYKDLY
Sequence of mouse Peroxisome Proliferator-activated Receptor gamma (PPARg), Pparg (gene 19016) (P37238 whole entry, looked up, the tested form may be a part): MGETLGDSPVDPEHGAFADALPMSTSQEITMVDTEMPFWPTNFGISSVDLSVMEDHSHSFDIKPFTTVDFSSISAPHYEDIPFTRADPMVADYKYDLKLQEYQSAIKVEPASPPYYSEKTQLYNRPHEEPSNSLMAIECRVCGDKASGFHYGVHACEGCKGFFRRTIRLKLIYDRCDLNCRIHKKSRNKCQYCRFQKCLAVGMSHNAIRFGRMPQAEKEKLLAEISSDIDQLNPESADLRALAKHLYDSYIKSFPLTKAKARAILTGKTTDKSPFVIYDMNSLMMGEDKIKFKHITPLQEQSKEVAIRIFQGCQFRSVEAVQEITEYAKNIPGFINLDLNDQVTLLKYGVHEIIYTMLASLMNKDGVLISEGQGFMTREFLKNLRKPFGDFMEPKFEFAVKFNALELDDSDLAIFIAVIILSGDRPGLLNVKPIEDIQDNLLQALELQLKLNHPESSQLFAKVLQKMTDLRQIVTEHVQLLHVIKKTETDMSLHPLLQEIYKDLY

As to `NC(=O)NN=Cc1ccc([N+](=O)[O-])o1`, the outcome in assay [1] was inactive.

For `FC(F)C(F)(F)COCC1CO1` (stereo unspecified), the result in [1] was inactive.

With `COc1cc(C(C)C)c2c(c1)S(=O)(=O)N(COc1cc(=O)n3cccc(OCCN4CCCCC4)c3n1)C2=O`, the results for the AC50 (in assay [2]; in assay [1]; in the assay with AR (gene 367)) were 22.3 µM (active), 17.4 µM (active) and 18 µM (active), respectively. Consider `CCCCCCOC(=O)CC(CC(=O)OCCCCCC)(OC(=O)CCC)C(=O)OCCCCCC`, for which the compound was classed as inactive (in assay [2]; in the assay with AR (gene 367)). `OC[C@H]1O[C@@](CO)(O[C@H]2O[C@H](CO)[C@@H](O)[C@H](O)[C@H]2O)[C@@H](O)[C@@H]1O`: the compound was called inactive in [1]. `COc1cc2c(c(OC)c1OC)-c1ccc(OC)c(=O)cc1[C@@H](NC(C)=O)CC2`: the half-maximal activity concentration (AC50) (in general, the concentration giving half of the maximal activity seen) in [2] is 0.00303 µM (active); in assay [1] it was 0.00238 µM (active); in assay [3], 0.0165 µM (active); with AR (gene 367), 0.00409 µM (active). For `FC(F)=C(F)C(F)(F)C(F)(F)C(F)(F)C(F)(F)C(F)(F)C(F)(F)F`, the result in [1] was inactive. Take `NCC(F)(F)C(F)(F)C(F)(F)C(F)(F)F`: in assay [1], the compound was classed as inactive.

In the case of `CCN(CC)C(=S)SSC(=S)N(CC)CC`, the AC50 is 25.8 µM (active) in assay [2], 25.4 µM (active) in [1], 0.309 µM (active) in assay [3] and 25.6 µM (active) with AR (gene 367). Also, the compound was called inactive in [4], in assay [5], in [6], in assay [7] and in assay [8].

As for `COS(C)(=O)=O`, the AC50 in assay [3] is 70.5 µM (active). `C[C@@H](Oc1ccc(CNC(=O)c2cccnc2Oc2ccc3c(c2)OCO3)c(F)c1)C(=O)O`: the compound was called inactive in assay [9] and in assay [1].

For `CCc1ccc(O)c(C(C)(C)C)c1`, the AC50 in assay [2] was 66.1 µM (active); in [1], 25.5 µM (active). Turning to `Cn1c(=O)c2[nH]cnc2n(C)c1=O`, the result in assay [2] and in [1] was inactive.

On to `CCCCCCCCCC`, for which the result in assay [1] and in assay [3] was inactive. Take `C=CN1CCCC1=O`: the outcome in assay [9] was inactive. For the compound `CCc1cccc(CC)c1N`, the AC50 was 50 µM (active) in assay [2] and 7.11 µM (active) in the assay with AR (gene 367).

For `CCOC(N)=O`, the result in assay [2] and in assay [1] was inactive. With `OCCOCCOCCO`, the compound was called inactive (in assay [9]; in the assay with AR (gene 367)). `O=S1(=O)CCCO1`: the result in assay [2] and in assay [3] was inactive. With `FC(F)(F)COC(OCC(F)(F)F)OCC(F)(F)F`, the compound was called inactive in assay [1].

For the compound `Cn1cc[nH]c1=S`, the compound was classed as inactive in assay [1] and in [3]. As for `Cc1nc(-c2ccccn2)ncc1C(=O)Nn1cc(C)c2cc(F)ccc21`, the outcome in [3] was inactive. With `CCCC(CCC)C(=O)O`, in assay [2], the compound was classed as inactive. In addition, the AC50 in [3] is 340 µM (active).

On to `CC[C@H](C)C(=O)O[C@H]1C[C@H](O)C=C2C=C[C@H](C)[C@H](CC[C@@H](O)C[C@@H](O)CC(=O)O)[C@H]21`, for which the result in [2] and in assay [3] was inactive.

On to `OCc1ccccc1`, for which the compound was classed as inactive (in [2]; with AR (gene 367)). In the case of `O=C(N[C@H](CO)[C@H](O)c1ccc([N+](=O)[O-])cc1)C(Cl)Cl`, the AC50 in assay [1] was 73.2 µM (active). With `OCCC(F)(F)C(F)(F)C(F)(F)C(F)(F)F`, the result in assay [1] was inactive.

As for `Cc1cccc(O)c1C`, in assay [1], the outcome was inactive. Take `O=C(Cl)C(F)(F)C(F)(F)C(F)(F)C(=O)Cl`: in assay [1], the result was inactive. In the case of `NC(=O)N1c2ccccc2C=Cc2ccccc21`, the outcome in assay [3] was inactive. As to `CCCCN1C(=O)[C@@H]([C@H](O)C2CCCCC2)NC(=O)C12CCN(Cc1ccc(Oc3ccc(C(=O)O)cc3)cc1)CC2`, the AC50 in assay [1] is 64.6 µM (active).

`OC(O)(C(F)C(O)(O)C(F)(F)F)C(F)(F)F`: the AC50 in assay [1] is 75 µM (active). For the compound `O=S(=O)(O)CCC(F)(F)C(F)(F)C(F)(F)C(F)(F)C(F)(F)C(F)(F)F`, the call in [1] was inactive. In the case of `Cc1ccc(S(=O)(=O)NC(=O)NN2CCCCCC2)cc1`, the compound was classed as inactive in assay [9]. Take `S=P(N1CC1)(N1CC1)N1CC1`: in assay [1], the AC50 is 69 µM (active).
